In PubChem BioAssay (Tox21):
“And” between values parts separate entries of the source, which are not always exact repeats. Identical values can stand only once. Results filed as inconclusive are left out. The source made the active and inactive calls. The call rests on the fitted dose curve; in most records, active means well fitted curve in the direction sought with a large enough effect in the repeat runs; inconclusive means weak or mixed curves; inactive means no such curve, though single readings can be large; an effect the other way counts as inactive or inconclusive.

Each molecule was assayed against Nuclear receptor subfamily 1 group I member 2 (Homo sapiens) (UniProt O75469) (assay: Human pregnane X receptor (PXR) activation by small molecules, qHTS assay (AID 1346985; further: nearly all actives have a fitted effect of over 40% in size)). Conditions: DPX-2 HepG2 CYP3A4-luciferase, 24 h; series mostly up to 38.3 µM.
Outline: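 DPX-2 cells (HepG2 co-transfected with a PXR response element and a CYP3A4-promoter luciferase construct) were seeded at 2,000 per well, rested 5 hr at 37C, then exposed to DMSO-dissolved compounds for 24 hr. Activation was read as luciferase luminescence.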
On the % scale 0 is the no-effect control and ±100 the full control effect; potency means the concentration at half of the fitted maximal effect.

SMILES	Potency
C#C[C@]1(OC(C)=O)CC[C@H]2[C@@H]3CCC4=C/C(=N/O)CC[C@@H]4[C@H]3CC[C@@]21CC	7.94 µM (active)
COC(=O)C1=C(C)NC(C)=C(C(=O)OCCN2CCN(C(c3ccccc3)c3ccccc3)CC2)C1c1cccc([N+](=O)[O-])c1 (stereo unspecified)	inactive
CC(C(=O)O)c1ccc2c(c1)[nH]c1ccc(Cl)cc12 (stereo unspecified)	inactive
CN1CCCCC1CCN1c2ccccc2Sc2ccc(S(C)=O)cc21 (stereo unspecified)	15.8 µM (active)

The molecules below were run against Cytochrome P450 2D6 (Homo sapiens) (UniProt P10635) (assay: Cytochrome P450 Family 2 Subfamily D Member 6 (CYP2D6) small molecule antagonists: luciferase reporter qHTS assay (AID 1671196; further: nearly all actives have a fitted effect of over 50% in size)). Conditions: P450-Glo CYP2D6 enzyme assay, luciferin luminescence, 1 h; series mostly up to 115 µM.
Chain of Cytochrome P450 2D6 (Homo sapiens) (P10635 whole entry, looked up): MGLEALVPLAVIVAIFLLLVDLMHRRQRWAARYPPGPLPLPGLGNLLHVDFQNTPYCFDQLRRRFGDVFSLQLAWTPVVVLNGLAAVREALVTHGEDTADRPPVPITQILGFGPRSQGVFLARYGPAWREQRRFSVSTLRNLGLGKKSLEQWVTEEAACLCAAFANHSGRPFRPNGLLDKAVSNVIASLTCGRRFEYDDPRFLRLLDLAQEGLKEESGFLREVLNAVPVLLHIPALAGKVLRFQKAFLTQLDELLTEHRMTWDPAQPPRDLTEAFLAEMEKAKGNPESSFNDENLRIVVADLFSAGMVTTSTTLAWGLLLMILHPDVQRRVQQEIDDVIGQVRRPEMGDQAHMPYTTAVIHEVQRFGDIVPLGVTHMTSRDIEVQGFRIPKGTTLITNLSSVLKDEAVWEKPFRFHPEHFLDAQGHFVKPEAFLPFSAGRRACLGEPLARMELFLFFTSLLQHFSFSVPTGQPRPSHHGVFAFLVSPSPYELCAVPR
Outline: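 Chemicals tested for interference with CYP2D6 activity; proluciferin substrate, NADPH regeneration, 1 h at room temperature, luminescent detection.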

SMILES	Potency
C#CC1(O)CC[C@H]2[C@@H]3CCC4=CCCC[C@@H]4[C@H]3CC[C@@]21C (stereo partly specified)	inactive
C#C[C@]1(OC(C)=O)CC[C@H]2[C@@H]3CCC4=C/C(=N/O)CC[C@@H]4[C@H]3CC[C@@]21CC	27.5 µM (active)
COC(=O)C1=C(C)NC(C)=C(C(=O)OCCN2CCN(C(c3ccccc3)c3ccccc3)CC2)C1c1cccc([N+](=O)[O-])c1 (stereo unspecified)	2.75 µM (active)
Nc1ccc(Oc2ccc(Cl)cc2)cc1	39.1 µM (active)
CN(C)[C@@H](CCOc1cccc2ccccc12)c1ccccc1	0.871 µM (active)
CC(C(=O)O)c1ccc2c(c1)[nH]c1ccc(Cl)cc12 (stereo unspecified)	inactive
C#C[C@]1(OC(C)=O)CC[C@H]2[C@@H]3CCC4=C[C@@H](OC(C)=O)CC[C@@H]4[C@H]3CC[C@@]21C	inactive
CNC(=O)c1ccccc1Sc1ccc2c(/C=C/c3ccccn3)n[nH]c2c1	30.9 µM (active)
CCO[C@@H]1O[C@H](C(COCc2ccccc2)OCc2ccccc2)[C@H](OCc2ccccc2)[C@H]1O (stereo partly specified)	38.9 µM (active)
O=C(/C=C/c1ccc(O)c(O)c1)O[C@@H](C(=O)O)[C@@H](OC(=O)/C=C/c1ccc(O)c(O)c1)C(=O)O	31.7 µM (active)
CN1CCN(Cc2cc(-c3ccc4[nH]c(=O)oc4c3)co2)[C@@H](c2ccc(F)cc2)C1	34.3 µM (active)
O=[N+]([O-])c1ccc(O)cc1C(F)(F)F	14.2 µM (active)
NC(=O)c1cccc([N+](=O)[O-])c1	inactive
Cc1ccc(O)c(O)c1	inactive
Cc1cc(C)c(/C=C2\C(=O)Nc3ccccc32)[nH]1	inactive
CN1CCCCC1CCN1c2ccccc2Sc2ccc(S(C)=O)cc21 (stereo unspecified)	0.0871 µM (active)
O=S(=O)(O)c1ccccc1/C=C/c1ccc(-c2ccc(/C=C/c3ccccc3S(=O)(=O)O)cc2)cc1	inactive

What follows are molecules tested against Cytochrome P450 2C19 (Homo sapiens) (UniProt P33261) (assay: Cytochrome P450 Family 2 Subfamily C Member 19 (CYP2C19) small molecule antagonists: luciferase reporter qHTS assay (AID 1671197; further: nearly all actives have a fitted effect of over 65% in size)). Conditions: P450-Glo CYP2C19 enzyme, luciferin luminescence, 1 h; series mostly up to 115 µM.
Chain of Cytochrome P450 2C19 (Homo sapiens) (P33261 whole entry, looked up): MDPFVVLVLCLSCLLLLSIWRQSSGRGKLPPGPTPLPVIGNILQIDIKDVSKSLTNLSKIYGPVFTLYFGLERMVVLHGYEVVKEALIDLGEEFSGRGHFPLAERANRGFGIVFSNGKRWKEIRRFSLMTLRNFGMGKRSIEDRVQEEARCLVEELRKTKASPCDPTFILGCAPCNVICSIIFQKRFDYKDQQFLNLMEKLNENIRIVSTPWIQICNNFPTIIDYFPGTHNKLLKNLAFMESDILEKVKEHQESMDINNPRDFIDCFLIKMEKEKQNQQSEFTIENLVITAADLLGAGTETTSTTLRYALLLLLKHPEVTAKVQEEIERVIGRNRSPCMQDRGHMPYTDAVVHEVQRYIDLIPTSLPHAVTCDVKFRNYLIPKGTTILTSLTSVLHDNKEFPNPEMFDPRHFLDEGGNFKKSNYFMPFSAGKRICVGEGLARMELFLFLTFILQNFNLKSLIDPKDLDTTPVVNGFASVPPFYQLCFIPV
Outline: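 Compounds were tested on CYP2C19 activity via proluciferin conversion to luciferin. The 37C, 1 h reaction followed NADPH addition; detection reagent stopped it.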

SMILES	Potency	activity change, negative = inhibition
C#CC1(O)CC[C@H]2[C@@H]3CCC4=CCCC[C@@H]4[C@H]3CC[C@@]21C (stereo partly specified)	7.96 µM (active) and 11 µM (active)	
CCCCNS(=O)(=O)c1ccc(C)cc1	5.64 µM (active)	
C#C[C@]1(OC(C)=O)CC[C@H]2[C@@H]3CCC4=C/C(=N/O)CC[C@@H]4[C@H]3CC[C@@]21CC	4.36 µM (active)	
COC(=O)C1=C(C)NC(C)=C(C(=O)OCCN2CCN(C(c3ccccc3)c3ccccc3)CC2)C1c1cccc([N+](=O)[O-])c1 (stereo unspecified)	2.45 µM (active)	
O=C1CCc2cc(OCCCCc3nnnn3C3CCCCC3)ccc2N1	inactive	
CCC(C)(CCC(C)C)C(=O)[O][Sn]([CH3])([CH3])[O]C(=O)C(C)(CC)CCC(C)C (stereo unspecified)	56.4 µM (active)	
C=CCn1c(=O)n(CC=C)c(=O)n(CC=C)c1=O	1.12 µM (active)	
c1ccc(SSc2ccccc2)cc1	22.6 µM (active)	
COc1ccc2c(c1)c(CC(=O)OC/C=C(\C)CC/C=C(\C)CCC=C(C)C)c(C)n2C(=O)c1ccc(Cl)cc1	15.5 µM (active)	
Nc1ccc(Oc2ccc(Cl)cc2)cc1	2.47 µM (active)	
CN(C)[C@@H](CCOc1cccc2ccccc12)c1ccccc1	0.977 µM (active)	
Oc1cc(Cl)cc(Cl)c1Cl	inactive	
CC(C(=O)O)c1ccc2c(c1)[nH]c1ccc(Cl)cc12 (stereo unspecified)	inactive	
C#C[C@]1(OC(C)=O)CC[C@H]2[C@@H]3CCC4=C[C@@H](OC(C)=O)CC[C@@H]4[C@H]3CC[C@@]21C	21.9 µM (active)	
OC12N=C(c3ccccc3)SC1Cc1cc(Cl)ccc12 (stereo unspecified)	0.126 µM (active)	
C=CC(=O)Nc1cc2c(Nc3ccc(F)c(Cl)c3)ncnc2cc1OCCCN1CCOCC1	inactive	
CCCCCCC1CCCC(=O)O1 (stereo unspecified)	inactive	
CNC(=O)c1ccccc1Sc1ccc2c(/C=C/c3ccccn3)n[nH]c2c1	17.4 µM (active)	

SMILES	Potency	activity change, negative = inhibition
NC(=S)NC(N)=S	20 µM (active)	
CCO[C@@H]1O[C@H](C(COCc2ccccc2)OCc2ccccc2)[C@H](OCc2ccccc2)[C@H]1O (stereo partly specified)	4.9 µM (active)	
O=C(/C=C/c1ccc(O)c(O)c1)O[C@@H](C(=O)O)[C@@H](OC(=O)/C=C/c1ccc(O)c(O)c1)C(=O)O	inactive	
O=[N+]([O-])c1ccc(O)cc1C(F)(F)F	inactive	
CC(C)(C)CC(C)(C)c1ccc(Nc2ccc(C(C)(C)CC(C)(C)C)cc2)cc1		-21.4% [at 10.5 µM] (inactive)
O=c1c(O)c(-c2ccc(O)cc2O)oc2cc(O)cc(O)c12	inactive	
Cc1ccc(N/N=c2\c(=O)cc/c(=N\Nc3ccc(S(=O)(=O)O)cc3)c2=O)c(C)c1	79.6 µM (active)	
[Cl][Pt-2]([Cl])([Cl])[Cl]	22.6 µM (active)	
NC(=O)c1cccc([N+](=O)[O-])c1	inactive	
Cc1ccc(O)c(O)c1	inactive	
Cc1cc(C)c(/C=C2\C(=O)Nc3ccccc32)[nH]1	7.76 µM (active)	
OC[C@H]1O[C@H](O[C@H]2O[C@H](CO)[C@@H](O)[C@H](O)[C@H]2O)[C@H](O)[C@@H](O)[C@@H]1O	inactive	
CN1CCCCC1CCN1c2ccccc2Sc2ccc(S(C)=O)cc21 (stereo unspecified)	inactive	
CCCCCC(C)OC(=O)COc1ccc(Cl)c2cccnc12 (stereo unspecified)	7.96 µM (active)	
Cc1cc(C(C)(C)C)c(O)c(C)c1Cn1c(=O)n(Cc2c(C)cc(C(C)(C)C)c(O)c2C)c(=O)n(Cc2c(C)cc(C(C)(C)C)c(O)c2C)c1=O	6.33 µM (active)	
CCOC(=O)c1ccc(C2CCC(NC[C@H](O)COc3ccc(O)c(NS(C)(=O)=O)c3)CC2)cc1 (stereo partly specified)	32.8 µM (active)	
O=S(=O)(O)c1ccccc1/C=C/c1ccc(-c2ccc(/C=C/c3ccccc3S(=O)(=O)O)cc2)cc1	inactive	
